In the antibiotic and cytotoxicity screens of Wong et al. (2023) one finds cytotoxicity call data, which are given here for 69 molecules.

Among all 39,000 compounds or so, about 3,300 (8.5%) were called active. This excerpt belongs to a sample that is enriched for actives.

The test system of the experiment is HepG2. The experiment in a line: cytotoxicity call (relative viability < 0.9). As to conditions: 10 µM.
As for `CCCNC(=O)N1C[C@]2(CN(C2)S(=O)(=O)c2ccc(cc2)OC)c2c(n(c3cc(ccc23)OC)C)[C@@H]1CO`, the cytotoxicity call was “inactive”.

Consider `Cc1ccc(S(=O)(=O)Nc2ccc3c(c2)C(=O)N([C@H](C)CO)C[C@@H](C)[C@@H](CN(C)Cc2ccccc2)OCCCC[C@@H](C)O3)cc1`, for which the cytotoxicity call is “inactive”. For `CN1C(=O)c2cc(NC(=O)c3ccc(F)cc3)ccc2OC[C@H]2O[C@H](CC(=O)N3CCOCC3)CC[C@H]21` the value was “inactive”; for `COc1ccc(NC(=O)Nc2ccc3c(c2)C(=O)N([C@@H](C)CO)C[C@@H](C)[C@H](CN(C)C(=O)Nc2ccccc2)OCCCC[C@@H](C)O3)cc1`, “inactive”. For `CC[C@H]1OC(=O)C[C@@H](O)[C@H](C)[C@@H](O[C@@H]2O[C@H](C)[C@@H](O)[C@H](N(C)C)[C@H]2O)[C@@H](CCN2C[C@H](C)C[C@H](C)C2)C[C@@H](C)C(=O)/C=C/C(C)=C/[C@@H]1CO[C@@H]1O[C@H](C)[C@@H](O)[C@@H](OC)[C@H]1OC` the value was “inactive”; for `Cc1ccc(S(=O)(=O)N(C)C[C@@H]2OCCCC[C@@H](C)Oc3ccc(NC(=O)Nc4ccc(C(F)(F)F)cc4)cc3C(=O)N([C@H](C)CO)C[C@H]2C)cc1`, “inactive”; for `C[C@@H]1CN([C@@H](C)CO)C(=O)c2cc(NC(=O)Nc3ccc4c(c3)OCO4)ccc2O[C@H]1CN(C)C(=O)Nc1cccc2ccccc12`, “inactive”.

In the case of `C[C@H]1CC/C=C\[C@H]2O[C@@]34C=CCN(Cn5nnc6ccccc65)C(=O)[C@H]3N(CCCO)C(=O)[C@@H]4[C@@H]2C(=O)O1`, the cytotoxicity call was “inactive”. Under `CC(=O)N(C)C1(c2ccccc2)CCN(CCC[C@]2(c3ccc(Cl)c(Cl)c3)CCCN(C(=O)c3ccccc3)C2)CC1` stands “active”; under `C[C@@H]1CN([C@@H](C)CO)C(=O)c2cccc(NS(=O)(=O)c3ccc(F)cc3)c2O[C@H]1CN(C)Cc1ccc(Oc2ccccc2)cc1`, “inactive”. For `COc1ccc(NC(=O)Nc2ccc3c(c2)C(=O)N([C@@H](C)CO)C[C@@H](C)[C@H](CN(C)S(=O)(=O)c2ccccc2)OCCCC[C@H](C)O3)cc1` the value was “inactive”; for `C[C@@H]1CCCCO[C@H](CN(C)S(=O)(=O)c2ccccc2)[C@H](C)CN([C@H](C)CO)C(=O)c2cc(NS(=O)(=O)c3ccc(Cl)cc3)ccc2O1`, “inactive”; for `C[C@@H]1CCCCO[C@H](CN(C)Cc2ccc(C(F)(F)F)cc2)[C@@H](C)CN([C@@H](C)CO)C(=O)c2cc(NC(=O)CCC(F)(F)F)ccc2O1`, “inactive”.

As to `C[C@H](CO)N1C[C@H](C)[C@H](CN(C)C(=O)CN(C)C)Oc2cc(-c3cncnc3)ccc2S1(=O)=O`, the cytotoxicity call was “inactive”. On to `C[C@@H]1CCCCO[C@H](CN(C)S(=O)(=O)c2ccc(Cl)cc2)[C@@H](C)CN([C@@H](C)CO)C(=O)c2cc(NC(=O)Nc3ccc4c(c3)OCO4)ccc2O1`, for which the cytotoxicity call is “inactive”. For `CC1(C)C(=O)C=CC2(C)C1CC(=O)C1(C)C2CCC2(C)C(c3ccoc3)OC(=O)C3OC321` (centres undefined) the value was “active”; for `CC(C)C[C@@](O)(CC(=O)O)C(=O)O`, “inactive”. For `C[C@@H]1CN([C@@H](C)CO)C(=O)c2cc(C#Cc3cccc(F)c3)cnc2O[C@H]1CN(C)CC1CCOCC1` the value was “inactive”; for `C[C@@H]1CN([C@H](C)CO)C(=O)c2cccc(NC(=O)Nc3ccc(C(F)(F)F)cc3)c2O[C@@H]1CN(C)Cc1ccc(C(=O)Nc2ccccc2N)cc1`, “inactive”.

`Cc1ccc(S(=O)(=O)N(C)C[C@@H]2Oc3ccc(NC(=O)C4CC4)cc3C(=O)N([C@@H](C)CO)C[C@H]2C)cc1`: the cytotoxicity call is “active”.

On to `C[C@@H]1CCCCO[C@H](CN(C)S(=O)(=O)c2ccc(F)cc2)[C@H](C)CN([C@H](C)CO)C(=O)c2cc(NS(=O)(=O)c3ccc(Cl)cc3)ccc2O1`, for which the cytotoxicity call was “inactive”. Consider `C[C@H]1CN([C@@H](C)CO)C(=O)c2cc(NS(C)(=O)=O)ccc2O[C@H]1CN(C)C(=O)Nc1ccc(F)cc1`, for which the cytotoxicity call is “inactive”. For `C[C@@H]1CN([C@@H](C)CO)C(=O)c2c(c3ccccc3n2C)-c2ccccc2CO[C@H]1CN(C)C(=O)Nc1ccccc1` the value was “inactive”; for `CCN(CC)CCNc1nc(=O)[nH]nc1C`, “inactive”; for `Cc1ccc(S(=O)(=O)Nc2ccc3c(c2)C(=O)N([C@@H](C)CO)C[C@@H](C)[C@H](CN(C)C(=O)NC2CCCCC2)OCCCC[C@@H](C)O3)cc1`, “active”.

In the case of `CCC=CCC=CCC=CCC=CCC=CCCCC(=O)OCC` [OMEGA-3-ACID ESTERS (EPA shown) ], the cytotoxicity call was “inactive”. For `CC(C)CC#Cc1ccc2c(c1)O[C@H](CN(C)C(=O)C1CCOCC1)[C@H](C)CN([C@H](C)CO)S2(=O)=O` the value was “inactive”; for `C[C@@H]1CN([C@@H](C)CO)C(=O)c2cc(NC(=O)Nc3ccc(F)cc3)ccc2O[C@@H]1CN(C)Cc1ccc(C(=O)Nc2ccccc2N)cc1`, “inactive”. For `CC(C)CC#Cc1ccc2c(c1)O[C@H](CN(C)C(=O)Cc1ccccn1)[C@@H](C)CN([C@@H](C)CO)S2(=O)=O` the value was “inactive”.

Consider `COCC#Cc1ccc2c(c1)O[C@H](CN(C)C(=O)c1ccccc1)[C@H](C)CN([C@@H](C)CO)S2(=O)=O`, for which the cytotoxicity call is “inactive”.

As for `Cc1ccc(S(=O)(=O)N(C)C[C@H]2Oc3ccc(NC(=O)Nc4ccc(C(F)(F)F)cc4)cc3CC(=O)N([C@@H](C)CO)C[C@@H]2C)cc1`, the cytotoxicity call was “active”. With `COc1ccccc1NC(=O)N(C)C[C@@H]1Oc2ncc(C#CCN(C)C)cc2C(=O)N([C@H](C)CO)C[C@@H]1C`, the cytotoxicity call was “inactive”. Under `C[C@@H]1CN([C@H](C)CO)C(=O)c2cc(NC(=O)Cn3cnnn3)ccc2O[C@H]1CN(C)S(=O)(=O)c1ccc(F)cc1` stands “inactive”; under `C[C@H](CO)N1C[C@H](C)[C@@H](CN(C)S(=O)(=O)c2cccs2)Oc2ccc(NC(=O)CCCN(C)C)cc2C1=O`, “inactive”; under `Cc1ccc(S(=O)(=O)N(C)C[C@@H]2Oc3c(NC(=O)Nc4cccc5ccccc45)cccc3C(=O)N([C@H](C)CO)C[C@H]2C)cc1`, “inactive”.

Turning to `Cc1noc(C)c1S(=O)(=O)N(C)C[C@H]1Oc2ccc(NS(=O)(=O)c3ccccc3)cc2CC(=O)N([C@H](C)CO)C[C@H]1C`, the cytotoxicity call was “inactive”.

For `C[C@@H]1CN([C@@H](C)CO)C(=O)Cc2cc(NC(=O)Nc3ccc(C(F)(F)F)cc3)ccc2O[C@@H]1CN(C)C(=O)Nc1ccccc1`, the cytotoxicity call was “active”.

As for `COc1ccc(NC(=O)Nc2ccc3c(c2)CC(=O)N([C@H](C)CO)C[C@@H](C)[C@@H](CN(C)Cc2ccc(C(F)(F)F)cc2)O3)cc1`, the cytotoxicity call was “active”.

For the molecule `Cc1noc(C)c1S(=O)(=O)Nc1ccc2c(c1)C(=O)N([C@H](C)CO)C[C@H](C)[C@@H](CN(C)S(C)(=O)=O)OCCCC[C@@H](C)O2`, the cytotoxicity call is “inactive”. Under `Cc1cc2nc3ccc(N(C)C)cc3[s+]c2cc1N.[Cl-]` stands “active”; under `CNCCC=C1c2ccccc2CCc2ccccc21.Cl`, “active”; under `C[C@@H]1CCCCO[C@H](CN(C)Cc2ccc(C(F)(F)F)cc2)[C@H](C)CN([C@@H](C)CO)C(=O)c2cc(NC(=O)NC3CCCCC3)ccc2O1`, “active”. Take `CCc1nc2ccc(C(=O)Nc3cccc(OCC(=O)N(C)C)c3)cn2c1N(C)Cc1cc2ccccc2s1`: the cytotoxicity call was “inactive”.

For the molecule `Cc1noc(C)c1S(=O)(=O)Nc1ccc2c(c1)C(=O)N([C@@H](C)CO)C[C@@H](C)[C@@H](CN(C)C(=O)Nc1ccc(C(F)(F)F)cc1)OCCCC[C@@H](C)O2`, the cytotoxicity call is “inactive”. As for `CC(C)(C)S(=O)N1Cc2cc(C(=O)NCc3ccc4c(c3)OCO4)nc(-c3cccc(C#CCC4CCCC4)c3)c2[C@@H]1CCO` (some centres undefined), the cytotoxicity call was “inactive”.

For `O=C(C1CC1)N1CCN(c2ncccn2)CC1`, the cytotoxicity call was “inactive”. Consider `CC(=O)N1[C@@H](CO)[C@H](c2ccccc2)[C@@H]1CNC(=O)CN1CCOCC1`, for which the cytotoxicity call was “inactive”. For `O/N=C/c1ccc2ccccc2c1` the value was “inactive”; for `C[C@@H]1CCCCO[C@H](CN(C)S(=O)(=O)c2ccc(F)cc2)[C@@H](C)CN([C@@H](C)CO)C(=O)c2cc(NC(=O)Nc3cccc4ccccc34)ccc2O1`, “inactive”; for `C[N+](C)(C)CCCCCCNC(=O)[C@@H]1C[C@@H]2C(=O)N[C@@H](CCCC[N+](C)(C)C)C(=O)N2[C@@H]1c1ccc(O)cc1`, “inactive”.

Consider `CN(C)S(=O)(=O)N1CCN(CC(=O)Nc2ccc(Br)cc2)CC1`, for which the cytotoxicity call was “inactive”. On to `C[C@@H]1CN(S(=O)(=O)N2CCN(C(=O)c3[nH]nc4ccccc34)CC2)C[C@H](C)O1`, for which the cytotoxicity call was “inactive”. Under `N[C@@H]1CC[C@@H](c2ccc(Cl)c(Cl)c2)c2ccccc21` stands “active”.

Consider `C[C@H](C(=O)O)N1CCCCC1`, for which the cytotoxicity call is “inactive”. Under `Cc1noc(C)c1NC(=O)Nc1ccc2c(c1)C(=O)N([C@@H](C)CO)C[C@H](C)[C@@H](CN(C)C(=O)Nc1ccc(F)cc1)OCCCC[C@@H](C)O2` stands “inactive”; under `COc1ccc(C#Cc2ccc3c(c2)[C@H]2[C@H](CCN2C(=O)Nc2ccc(C(F)(F)F)cc2)[C@H](CO)N3C)cc1`, “inactive”. Take `C[C@@H]1CN([C@H](C)CO)S(=O)(=O)c2ccc(C#CC(C)(C)O)cc2O[C@@H]1CN(C)Cc1ccncc1`: the cytotoxicity call is “inactive”. For `C[C@@H]1CN([C@H](C)CO)C(=O)c2cccc(NC(=O)C3CC3)c2O[C@@H]1CN(C)S(=O)(=O)c1cccs1` the value was “inactive”; for `C[C@H](CO)N1C[C@H](C)[C@@H](CN(C)C(=O)Nc2cccc3ccccc23)OCCCC[C@H](C)Oc2ccc(NC(=O)Nc3ccccc3)cc2C1=O`, “inactive”; for `C[C@H](CO)N1C[C@H](C)[C@H](CN(C)Cc2ccccc2)OCc2ccccc2-c2c(n(C)c3ccccc23)C1=O`, “inactive”. Take `O=C1c2ccccc2[C@](Cc2ccccc2I)(C(=O)NCCN2CCOCC2)[C@H](c2ccc(CO)cc2)N1C1CCCCC1`: the cytotoxicity call is “active”. `Cc1cccn2c(=O)c3cc(S(=O)(=O)c4ccc(Br)cc4)c(=N)n(CCCN4CCOCC4)c3nc12`: the cytotoxicity call is “inactive”. Under `C[C@H]1CN([C@@H](C)CO)C(=O)c2cccc(NC(=O)c3ccc(-c4nccs4)cc3)c2O[C@H]1CN(C)Cc1ccc(C(=O)Nc2ccccc2N)cc1` stands “inactive”; under `COc1cc(C(=O)OCCN2CCCN(CCOC(=O)c3cc(OC)c(OC)c(OC)c3)CC2)cc(OC)c1OC`, “inactive”; under `COc1ccc([Si](C)(C)[C@H]2[C@H](CC(=O)N(CCO)Cc3ccccc3)O[C@@]3(C(=O)N(Cc4ccc(N5CCOC5=O)cc4)c4ccccc43)[C@@H]2C)cc1`, “inactive”. On to `C[C@@H]1CN([C@H](C)CO)C(=O)c2cc(Br)cnc2O[C@H]1CN(C)C(=O)Nc1ccccc1F`, for which the cytotoxicity call is “inactive”. Under `C[C@@H]1CN([C@@H](C)CO)C(=O)Cc2cc(NC(=O)Nc3ccc(C(F)(F)F)cc3)ccc2O[C@H]1CN(C)Cc1ccc(Cl)c(Cl)c1` stands “active”; under `C[C@H]1CN([C@@H](C)CO)C(=O)c2cccc(NC(=O)Nc3ccc(F)cc3)c2O[C@@H]1CN(C)Cc1ccc(C(=O)Nc2ccccc2N)cc1`, “inactive”. On to `O=c1nc[nH]c2c1ncn2[C@@H]1C[C@@H](O)[C@H](CO)O1`, for which the cytotoxicity call is “inactive”.
